This is part of a sample that, as a whole, favours compounds with a hit. Of some 83,000 tested, about 20% had one in any assay.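 48-hour exposure, single concentration, 96-well plates; percent growth endpoint where 0 means no net growth. Active: below 10.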 Values without a mark were called inactive. Activity calls are given as the source filed them.
Columns and labels:
Assay in all cases: NCI-60 one-dose screen, 48 h (100 = growth as untreated, 0 = no growth, -100 = all killed)
Conditions in all cases: 10 µM unless noted
[1] = system: NCI-H23 lung
[2] = system: NCI-H226 lung
[3] = system: NCI-H322M lung
[4] = system: HOP-62 NSCLC
[5] = system: NCI-H460 lung
[6] = system: NCI-H522 lung
[7] = system: A549/ATCC NSCLC
[8] = system: 786-0 renal
[9] = system: COLO 205 colon
[10] = system: DU-145 prostate
[11] = system: MALME-3M melanoma
[12] = system: MDA-MB-231 breast
[13] = system: RXF 393 renal
[14] = system: SF-268 CNS
[15] = system: SF-295 CNS
[16] = system: SF-539 CNS
[17] = system: UACC-257 melanoma
[18] = system: M14 melanoma
[19] = system: K-562 leukemia

SMILES | growth [1] | growth [2] | growth [3] | growth [4] | growth [5] | growth [6] | growth [7] | growth [8] | growth [9] | growth [10] | growth [11] | growth [12] | growth [13] | growth [14] | growth [15] | growth [16] | growth [17] | growth [18] | growth [19]
CC(C)(C)OC(=O)N1CCCN(CCNc2nccc(-c3c(-c4cccc(O)c4)nc4sccn34)n2)S1(=O)=O | 94.1% | 91.1% | 92.6% | 115% | 91.4% | 92.4% | 101% | 87.3% | 46.2% | 85% | 17.9% | 84.3% | 78.5% | 110% | 112% | 104% | 62.3% | 16.7% | –
COc1ccccc1CNCCCN1C(=O)c2ccc3c4c(ccc(c24)C1=O)C(=O)N(CCCOCCCCOCCCN)C3=O | -67.6% (active) | -10.8% (active) | -12.1% (active) | 14% | -65.5% (active) | -77.4% (active) | -33.8% (active) | 14.3% | -95% (active) | -74% (active) | -93.1% (active) | -4.84% (active) | -42.6% (active) | -21.5% (active) | -9.19% (active) | -34.9% (active) | -91.7% (active) | -85.4% (active) | –
Cc1ccsc1C(=O)CC(=O)C(F)(F)C(F)(F)C(F)(F)F | 104% | 93.1% | 104% | 99.4% | 114% | 112% | 99.4% | 106% | 112% | 112% | 105% | 96.6% | 108% | 107% | 97.1% | 102% | 108% | 117% | –
CC(C)(C)c1ccc(C(=O)Nc2sc3cc(O)ccc3c2C(N)=O)cc1 | 88.3% | 101% | 86.2% | 106% | 51.2% | 64.9% | 82.5% | 70.3% | 57.2% | 69.7% | 94% | 76% | 70.6% | 92.4% | 63.5% | 53.9% | 95.2% | 22.1% | –
Nc1c(N)c2ccccc2c2ccccc12 | 98.4% | 92.2% | 115% | 95% | 113% | 111% | 105% | 103% | 124% | 111% | 110% | 85.3% | 109% | 115% | 100% | 94.6% | 106% | 113% | –
Cc1ccc2c(C)c3c(ccc4ccccc43)c[n+]2c1 | 53.8% | 83.7% | 86.5% | 45.7% | 74.3% | 74.2% | 41.7% | 70.3% | 91.5% | 85% | -8.06% (active) | 72.7% | 104% | 31.5% | 36.4% | 72.8% | 69.2% | 89% | –
CCN1CCN(Cc2ccc(NC(=O)Nc3ccc(-n4ccc5c(NC(=O)c6ccccc6)nccc54)cc3)cc2C(F)(F)F)CC1 | -51.5% (active) | 71.1% | 80.8% | -78.4% (active) | -44.3% (active) | -87.2% (active) | -62.8% (active) | -84.6% (active) | – | -58.6% (active) | -48% (active) | -39.3% (active) | -86.8% (active) | 41.7% | -18.9% (active) | -48.4% (active) | -69.6% (active) | -65.1% (active) | -39.2% (active)
O=C1CCCN1C(O)CCN(Cc1ccccc1)Cc1ccc(Cl)cc1 (stereo unspecified) | 103% | 105% | 95.5% | 104% | 105% | 93.3% | 103% | 95.7% | 124% | 110% | 109% | 112% | 123% | 105% | 94.2% | 114% | 106% | 99.9% | –
C=C(c1ccc(C(=O)NCCCn2ccnc2)cc1)c1cc2c(cc1C)C(C)(C)CCC2(C)C | 44% | 72.3% | 42.8% | 18% | 13.9% | 10.2% | 40.3% | -17% (active) | 10.3% | 34% | -1.54% (active) | 28.7% | 35.8% | 38.5% | -29.6% (active) | 2.41% (active) | 99.2% | -76.4% (active) | –
O=C(CC(=O)C(F)(F)C(F)(F)C(F)(F)F)c1cc2ccccc2o1 | 101% | 99.8% | 106% | 97.5% | 110% | 108% | 96.1% | 98.4% | 114% | 114% | 102% | 100% | 116% | 111% | 99.2% | 94.1% | 100% | 106% | –
Cc1cc(-c2ccccc2)on1 | 106% | 99.4% | 90.5% | 92.9% | 112% | 97.9% | 104% | 95.2% | 109% | 111% | 102% | 105% | 119% | 103% | 100% | 88.8% | 109% | 105% | –
CCOC(=O)c1cnc(SCC)nc1SC#N | 94.6% | 142% | 103% | 121% | 115% | 31.8% | 101% | 101% | 82.1% | 103% | 97.7% | 98.2% | 173% | 103% | 106% | 89.2% | 92.6% | 84.7% | –
COc1ccc(/C=C(\C#N)c2cc(OC)c(OC)c(OC)c2)cc1 | 1.46% (active) | -8.11% (active) | 42.8% | 24.1% | 7.57% (active) | 5.56% (active) | 20.8% | 18.2% | -69.7% (active) | -1.75% (active) | 69.1% | 38.4% | 48.7% | 27% | 14.1% | 8.76% (active) | 65.7% | 8.3% (active) | –
COc1cc(NC(=O)CSc2nc3ccc(Cl)cc3c(=O)n2-c2ccccc2)cc(OC)c1OC | 102% | 91.2% | 99.8% | 85.5% | 98.2% | 84.8% | 89% | 92.1% | 116% | 102% | 88% | 77.8% | 95% | 90.9% | 87.5% | 93.9% | 102% | 94% | –
CSc1ccc(/C=C2\C=C(CC(=O)NCc3ccc(C(=O)c4ccccc4)cc3)c3cc(F)ccc32)cc1 | -23.2% (active) | -40.8% (active) | 39.4% | -7.82% (active) | -43.7% (active) | -38.5% (active) | -0.932% (active) | -25.7% (active) | -75.6% (active) | -34.3% (active) | 49.3% | -7.54% (active) | -34.1% (active) | 1.28% (active) | -20.2% (active) | -36.2% (active) | 55.2% | -33.2% (active) | –
COc1cc(-c2nc(-c3ccc(-c4nc5ccc(F)cc5[nH]4)cc3)no2)cc(OC)c1OC | 30.4% | 29.2% | 90.7% | 26.5% | 43.2% | 18.2% | 42.8% | 46.4% | 60.4% | 68.5% | 46% | 9.59% (active) | -3.77% (active) | 35.8% | 22.5% | 33.9% | 80.1% | 43.6% | –
Clc1cc2nc(-c3ccccc3)c(-c3ccccc3)nc2cc1Cl | 79.6% | 89.7% | 106% | 89.9% | 94.8% | 86.1% | 100% | 103% | 115% | 103% | 85.8% | 88% | 110% | 105% | 98.7% | 97.3% | 111% | 85.9% | –
